Laboratory results from PubChem BioAssay (Tox21).
Inconclusive results are not listed. Activity calls are given as the source filed them. Unless noted, calls follow the shape of the dose curve; as a rule, active = well fitted curve in the direction sought with a large enough effect in the repeat runs; inconclusive = weak or mixed curves; inactive = no such curve, though single readings can be large; an effect the other way counts as inactive or inconclusive.

Legend:
[1] = qHTS assay to identify small molecule agonists of the hypoxia (HIF-1) signaling pathway - cell viability counter screen (AID 1224844; calls by dose curve; also: nearly all actives have a fitted effect of over 50% in size)
Summary of the method: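 In this counter screen, HRE-bla ME-180 cell viability after 17 hrs of compound exposure at 37C was read by CellTiter-Glo luminescence, multiplexed with the beta-lactamase reporter measurement.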

[2] = qHTS assay to identify small molecule agonists of H2AX (AID 1224845; active = well fitted activation curve with a large enough effect in the signal ratio in the repeat runs, not every such curve was filed as active; the % refers to the signal ratio)
Summary of the method: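 Wild-type CHO-K1 cells plated overnight, then exposed 3 hr at 37C to compounds at 15 concentrations (0.76% DMSO). Lysed, then HTRF anti-pH2AX(S139)-cryptate/anti-H2AX-d2 detection after 24 hr at room temperature; emissions 665 and 620 nm.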

[3] = qHTS assay to identify small molecule agonists of the hypoxia (HIF-1) signaling pathway (AID 1224846; active = well fitted activation curve with a large enough effect in the signal ratio in the repeat runs, not every such curve was filed as active; the % refers to the signal ratio)
Summary of the method: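 ME-180 HRE-bla reporter cells; compounds in DMSO, 17 h at 37C; read-out beta-lactamase via CCF4-AM FRET.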

[4] = qHTS assay to identify small molecule agonists of H2AX - cell viability counter screen (AID 1224847; calls by dose curve; also: top concentration of the series differs between compounds; nearly all actives have a fitted effect of over 30% in size)
Summary of the method: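 Read-out: CellTiter-Glo luminescence, 30 min RT. Cells: wild-type CHO-K1, 1000/well, 10% FBS, plated overnight at 37C. Treatment: 15 concentrations, 3 hr, 37C, 0.76% DMSO.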

[5] = qHTS RealTime-Glo MT Cell Viability Assay in HepG2 cells - 24 hour (AID 1224867); also: nearly all actives have a fitted effect of over 50% in size
Summary of the method: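 HepG2 cells were seeded at 600 cells/well together with NanoLuc luciferase and a cell-permeant prosubstrate, preincubated 5 h at 37 C/5% CO2, then pin-dosed with compounds in DMSO. Nonlytic luminescence from viable cells was read at each time point.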

[6] = qHTS RealTime-Glo MT Cell Viability Assay in HEK293 cells - 32 hour (AID 1224868); also: top concentration of the series differs between compounds; nearly all actives have a fitted effect of over 50% in size
Summary of the method: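 HEK293 cells were seeded at 600 cells/well together with NanoLuc luciferase and cell-permeant prosubstrate, preincubated 5 h at 37 C/5% CO2, then given compound in DMSO by pintool. Luminescence from viable-cell prosubstrate reduction was read repeatedly over 40 h.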

[7] = A CellTox Green Cytotoxicity Assay to monitor cytotoxicity in HEK293 cells - 0 hour (AID 1224869); also: nearly all actives have a fitted effect of over 50% in size
Summary of the method: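 Real-time, in one plate: 600 HEK293 cells/well with dead-cell DNA dye, pinned compound after 5 h, 37 C incubation over 40 h; viable cells give no appreciable fluorescence.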

[8] = qHTS RealTime-Glo MT Cell Viability Assay in HepG2 cells - 40 hour (AID 1224870); also: nearly all actives have a fitted effect of over 50% in size
Summary of the method: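 HepG2 cells mixed with RealTime-Glo MT reagents (NanoLuc plus cell-permeant prosubstrate) were seeded at 600 cells/well, incubated 5 h at 37 C/5% CO2, then pinned with compounds in DMSO; nonlytic luminescence tracked viability during 40 h treatment.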

[9] = qHTS assay to identify small molecule antagonists of the estrogen related receptor (ERR) signaling pathway from Tox21 library (AID 1224848); also: nearly all actives have a fitted effect of over 50% in size
Summary of the method: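 Tox21 10K compounds in DMSO tested for ERR pathway antagonism in NTP's ERR cell line; 18 h, 37 C exposure; ONE-Glo luminescence.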

[10] = qHTS assay to identify small molecule agonists of the estrogen related receptor (ERR) signaling pathway from Tox21 library (AID 1224849; calls by dose curve; also: nearly all actives have a fitted effect of over 15% in size); settings: ERR reporter cell line, ONE-Glo luciferase, 18 h; at 92.4 µM (top of the series) unless noted
Summary of the method: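 Luciferase activity in ERR pathway reporter cells served as the agonist readout; exposure lasted 18 h at 37 C, with ONE-Glo detection after 30 min at room temperature.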
% is scaled to controls: 0 for no effect and ±100 for the full control effect.

O=C(O)c1c(Cl)ccc2cc(Cl)cnc12
inactive: Potency [1] | outcome [2] | outcome [3] | Potency [4] | Potency [5] | Potency [6] | outcome [7] | Potency [8]

CCOP(=O)(CN(CCO)CCO)OCC
inactive: Potency [1] | outcome [2] | outcome [3] | Potency [4] | Potency [5] | Potency [6] | outcome [7] | Potency [8]

C[C@@H](N)[C@@H](O)c1ccccc1
inactive: Potency [1] | outcome [2] | outcome [3] | Potency [4] | Potency [5] | Potency [6] | outcome [7] | Potency [8]

Cn1c(N)nc2c3cccnc3ccc21
inactive: Potency [1] | outcome [2] | outcome [3] | Potency [4] | Potency [5] | Potency [6] | outcome [7] | Potency [8]

O=C1CCCCC1Cl (stereo not given)
inactive: Potency [1] | outcome [2] | outcome [3] | Potency [4] | Potency [5] | Potency [6] | outcome [7] | Potency [8]

C/C(=N\NC(=O)Nc1cc(F)cc(F)c1)c1ncccc1C(=O)O
inactive: Potency [1] | outcome [2] | outcome [3] | Potency [4] | Potency [5] | Potency [6] | outcome [7] | Potency [8]

CCCCCCCC(=O)Cl
inactive: Potency [1] | outcome [2] | outcome [3] | Potency [4] | Potency [5] | Potency [6] | Potency [8]

CN1C(=O)COc2c(C(=O)NC3CN4CCC3CC4)cc(Cl)cc21 (stereo not given)
inactive: Potency [1] | outcome [2] | outcome [3] | Potency [4] | Potency [5] | Potency [6] | outcome [7] | Potency [8]

CCNP(=S)(OC)O/C(C)=C/C(=O)OC(C)C (stereo not given)
inactive: Potency [1] | outcome [2] | outcome [3] | Potency [4] | Potency [5] | Potency [6] | outcome [7] | Potency [8]

O=C(Cl)CCl
inactive: Potency [1] | outcome [2] | outcome [3] | Potency [4] | Potency [5] | Potency [6] | Potency [8]

C=CCC1(C(C)CC)C(=O)NC(=O)NC1=O (stereo not given)
inactive: Potency [1] | outcome [2] | outcome [3] | Potency [4] | Potency [5] | outcome [7] | Potency [8]

N#CN
inactive: Potency [1] | outcome [2] | outcome [3] | Potency [4] | Potency [5] | Potency [6] | outcome [7] | Potency [8]

O=C1CC(=O)NC(=O)N1
inactive: Potency [1] | outcome [2] | outcome [3] | Potency [4] | Potency [5] | outcome [7]

CCCOc1nn(C(=O)NS(=O)(=O)c2ccccc2C(=O)OC)c(=O)n1C
inactive: Potency [1] | outcome [2] | outcome [3] | Potency [4] | Potency [5] | Potency [6] | outcome [7] | Potency [8]

O=c1[nH]c2ccccc2n1C1CCNCC1
inactive: Potency [1] | outcome [2] | outcome [3] | Potency [4] | Potency [5] | Potency [6] | Potency [8]

C=CCc1cc(OC)c2c(c1)OCO2
inactive: Potency [1] | outcome [2] | outcome [3] | Potency [4] | Potency [5] | Potency [6] | Potency [8]

ClCCCCCCCl
inactive: Potency [1] | outcome [2] | outcome [3] | Potency [4] | Potency [5] | outcome [7]

CCOC(=O)CCl
inactive: Potency [1] | outcome [2] | outcome [3] | Potency [4] | Potency [5] | Potency [6] | Potency [8]

CC(C)NCC(O)c1ccc([N+](=O)[O-])cc1 (stereo not given)
inactive: Potency [1] | outcome [2] | outcome [3] | Potency [4] | Potency [5] | Potency [6] | outcome [7] | Potency [8]

CCCC(C)C1(CC)C(=O)N=C(S)NC1=O (stereo not given)
inactive: Potency [1] | outcome [2] | outcome [3] | Potency [4] | Potency [5] | Potency [6] | outcome [7] | Potency [8]

COP(=O)(O)OC
inactive: Potency [1] | outcome [2] | outcome [3] | Potency [4] | Potency [5] | Potency [6] | outcome [7] | Potency [8]

N#CC(Br)(Br)C(N)=O
inactive: Potency [1] | outcome [2] | outcome [3] | Potency [4] | Potency [5] | Potency [6] | outcome [7] | Potency [8]

C=CC=O
inactive: Potency [1] | outcome [2] | outcome [3] | Potency [4] | Potency [5] | outcome [7] | Potency [8]

[O-][Br+2]([O-])O
inactive: Potency [1] | outcome [2] | outcome [3] | Potency [4] | Potency [5] | Potency [6] | outcome [7] | Potency [8]

ClCCCCl
inactive: Potency [1] | outcome [2] | outcome [3] | Potency [4] | Potency [5] | Potency [6] | outcome [7] | Potency [8]

CCOC(=O)C(Cl)Cc1cc(-n2nc(C)n(C(F)F)c2=O)c(F)cc1Cl (stereo not given)
inactive: Potency [1] | outcome [2] | outcome [3] | Potency [4] | Potency [5] | outcome [7] | Potency [8]

BrCc1ccc(Br)cc1
inactive: Potency [1] | outcome [2] | outcome [3] | Potency [4] | Potency [5] | outcome [7] | Potency [8]

CCCCCCC(=O)CCCCCC/C=C/C[C@@H](O)[C@H](O)[C@@](N)(CO)C(=O)O
inactive: activity change, negative = cytotoxicity [1] 0.46% [at 15.8 µM] | activation (H2AX phosphorylation) [2] -0.061% [at 31.6 µM] | activation [3] -0.0517% [at 15.8 µM] | activity change, negative = cytotoxicity [4] -0.19% [at 31.6 µM] | activity change, negative = cytotoxicity [5] 0.745% [at 15.8 µM] | cytotoxicity [7] 0.947% [at 15.8 µM] | activity change, negative = cytotoxic [8] 0.839% [at 15.8 µM]

O=C(Cl)C(Cl)Cl
inactive: Potency [1] | outcome [2] | outcome [3] | Potency [4] | Potency [5] | outcome [7] | Potency [8]

CCCN1CCC[C@@H]2Cc3nc(N)ncc3C[C@H]21
inactive: Potency [1] | outcome [2] | Potency [4] | Potency [9] | activity change, positive = activation [10] 3.55% [at 42.5 µM] | Potency [5] | Potency [6] | Potency [8]
